# From the supplement of paper PMC6555819
# What was measured:
# Test in all cases: PBM binding z-score (relative to random genomic background probes); higher = stronger binding; sequences stand for … in GC…GCGATTGACAGCGTAGAATGAAGG
# [1] = tested on: LXRa:RXRa (NR concentration 270 nM, RXRa partner concentration 90 nM)
# Summary of the method: (§1)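 Binding z-scores take random background probes as their reference. They come from custom Agilent 4×180K protein-binding microarrays incubated 1 h with ligand-free nuclear receptor dimers, with antibodies against each partner (one per run) detecting binding. Scanned fluorescence was regression-normalized.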
# [2] = tested on: LXRa homodimer (NR concentration 270 nM)
# Summary of the method: as §1
# [3] = tested on: LXRb homodimer (NR concentration 270 nM)
# Summary of the method: as §1
# [4] = tested on: PPARg:RXRa (NR concentration 180 nM, RXRa partner concentration 90 nM)
# Summary of the method: as §1
# [5] = tested on: PPARg:RXRa 270nM:90nM, anti-RXR (NR concentration 270 nM, RXRa partner concentration 90 nM)
# Summary of the method: as §1
# [6] = tested on: PPARg:RXRa 30nM:10nM, anti-RXR (NR concentration 30 nM, RXRa partner concentration 10 nM)
# Summary of the method: as §1
# [7] = tested on: PPARg:RXRa 90nM:30nM, anti-RXR (NR concentration 90 nM, RXRa partner concentration 30 nM)
# Summary of the method: as §1
# [8] = tested on: PPARg:RXRa DBDmut IVT, anti-RXR (DBD mutation: RXRa K156A/R161A, NR concentration 270 nM, RXRa partner concentration 90 nM)
# Summary of the method: as §1
# [9] = tested on: PPARg:RXRa IVT, anti-PPARg (NR concentration 270 nM, RXRa partner concentration 90 nM)
# Summary of the method: as §1
# [10] = tested on: PPARg DBDmut:RXRa IVT, anti-PPARg (DBD mutation: PPARg1 K132A/R137A, NR concentration 270 nM, RXRa partner concentration 90 nM)
# Summary of the method: as §1
# [11] = tested on: PPARg DBDmut IVT, anti-PPARg (DBD mutation: PPARg1 K132A/R137A, NR concentration 270 nM)
# Summary of the method: as §1
# [12] = tested on: PPARg homodimer (NR concentration 180 nM)
# Summary of the method: as §1
# [13] = tested on: PXR:RXRa (NR concentration 270 nM, RXRa partner concentration 90 nM)
# Summary of the method: as §1
# [14] = tested on: PXR homodimer (NR concentration 270 nM)
# Summary of the method: as §1
# [15] = tested on: RARa:RXR (NR concentration 270 nM, RXRa partner concentration 90 nM)
# Summary of the method: as §1
# [16] = tested on: RARa homodimer (NR concentration 270 nM)
# Summary of the method: as §1
# [17] = tested on: RARb:RXRa (NR concentration 270 nM, RXRa partner concentration 90 nM)
# Summary of the method: as §1
# [18] = tested on: RARb homodimer (NR concentration 270 nM)
# Summary of the method: as §1
Sequence,PBM binding z-score [1],PBM binding z-score [2],PBM binding z-score [3],PBM binding z-score [4],PBM binding z-score [5],PBM binding z-score [6],PBM binding z-score [7],PBM binding z-score [8],PBM binding z-score [9],PBM binding z-score [10],PBM binding z-score [11],PBM binding z-score [12],PBM binding z-score [13],PBM binding z-score [14],PBM binding z-score [15],PBM binding z-score [16],PBM binding z-score [17],PBM binding z-score [18]
TCTATTAGTTGATTAGGGCAACCGAAACAGCGGA,0.552,0.193,0.613,0.303,2.14,3.65,2.63,2.02,1.84,0.572,0.488,1.34,0.609,0.491,1.03,1.33,0.953,0.738
TTACCAAGGTGAACGGTCGTTGATGCACGCCTTG,0.744,-0.159,-0.974,1.77,2.8,1.17,2.35,2.31,3.55,1.13,0.904,0.997,-0.0425,-0.818,0.693,-0.752,2.03,1.31
ACTCGGTGGACAAAGGTCAGAGCTACGCCAGTGA,3.52,0.715,-0.512,6.18,6.42,5.2,6.63,0.195,3.04,-0.478,-0.742,2,3.37,-0.0874,4.02,0.366,3.96,4.06
TAGCCTAGGTCATACAGGGGCCAGTATAGAAAGC,3.34,0.359,0.751,2.36,2.35,0.845,1.62,1.94,2.89,0.2,-0.11,1.83,2.1,-0.101,3.56,0.204,3.91,3.38
CCTACTGGGCCAAAGAGGTCATTGATGCCGATAA,3.88,2.87,-0.243,3.95,4.73,1.71,3.75,4.23,4.34,-0.355,-0.682,1.81,4.81,4.26,4.39,0.256,3.07,3.65
AGAATGAGGTCACCAAAGATCAGGGAAACGCTTG,6.5,1.08,0.991,8.68,8.01,5.4,7.63,7.14,7.35,1.62,0.808,3.69,5.47,1.12,5.82,1.69,5.43,4.08
ATCGAAAGGTCCACGAGGTGAGTATACACCGTTT,0.186,-0.0739,-0.26,0.818,0.448,0.0544,0.533,0.0323,0.791,0.466,0.248,0.167,0.264,-0.268,0.714,0.24,1.66,1.2
AACGAAAGGTCGAAGGTGAGTATACCCACCCGAA,3.94,0.129,0.37,4.7,4.9,2.35,3.92,0.349,2.16,0.625,-0.0943,0.991,3,-0.293,4.48,0.698,3.79,2.48
ATATGTAGGTTAAGCGTCATTCAGGTTGGTTCGC,1.08,0.422,0.251,6.75,6.77,5,6.63,7.13,7.49,1.71,1.99,1.04,0.685,-0.178,0.705,0.512,1.17,0.88
CCTACTCGGCCAAAAAGGTCATTGATGCCGATAA,4.55,4.59,0.927,1.91,3.11,0.833,2.27,1.1,2.03,-0.62,-0.0585,3.26,4.83,3.27,4.83,1.71,4.07,4.59
CCTACTGGGCCTAAGGTCATTGATTCCAATGCTC,2.93,2.32,0.209,7.98,8.17,7.15,8.08,1.25,3.86,-0.629,-0.793,2.07,3.7,1.98,3.54,0.174,3.15,3.54
TATAAAGGGTCAAAGGCCAGAGTACGAATGTCGA,6.68,2.98,3.14,8.34,7.5,6.09,7.52,2.57,4.93,2.86,2.33,3.29,4.36,0.699,5.99,1.64,5.27,4.32
CGTCAAAGATCAAGGTAACGTAACAGAAAGCAGC,-0.053,-0.313,-0.677,0.887,1.09,0.0515,0.332,0.519,0.642,0.647,0.471,0.374,0.00649,-0.253,0.485,0.251,0.252,-0.124
CGTCCAAGGTCAAGGTCAATGAAAGAGACTCGAA,6,1.82,1.11,7.25,6.84,3.28,5.67,3.68,5.34,2.6,2.44,4.82,5.3,1.41,5.88,3.2,5.75,4.92
TAGCCTAGGGCATTCAGGGGCCAGTATAGAAAGC,-0.052,-0.233,-0.352,0.0283,-0.154,-0.552,-0.385,-0.268,0.75,-0.631,-1.01,-0.114,-0.0151,-0.113,0.405,-0.803,1.42,1.35
CGAACTAGGTCAAGGCCAGTGAATCTCCGCACGC,2.42,0.284,-0.563,7.33,6.58,3.87,6.13,8.07,8.42,3.5,2.31,1.99,1.35,-0.029,2.32,0.0978,4.11,3.35
AGTCAAAGTTCAGGACGAGGTAACGTTAAGCACG,3.74,1.1,0.0351,4.29,4.64,2.03,3.86,-0.183,1.92,0.603,0.235,2.35,3.11,1.65,2.78,0.838,4.3,3.3
CGAACTAGGTCGTCCAGGACAGTGAATACATTGA,0.121,-0.214,-0.486,2.47,1.89,0.4,1.39,5.71,4.97,0.213,0.237,-0.545,0.256,-0.263,0.281,-0.365,1.14,0.392
CGTCCGAGGTCAAGGTCAGTGAAAGAGACTCGAA,6.22,1.31,1.54,7.82,7.45,3.9,6.47,4.18,5.07,0.688,-0.148,4.23,5.51,1.87,6.15,1.57,5.71,5.16
TAGCCTAAGTCATGCGGGCCAGTATAGTGTCGGC,-0.396,-0.595,-1.13,-0.117,-0.602,-0.673,-0.77,-0.333,-0.138,-0.862,-1.37,-0.139,-0.538,-0.831,-0.11,-1.14,-0.165,-0.506
ACGCGGAGGACAAAGGTCAGAGCTACGCCAGTGA,4.13,1.02,0.25,7.04,6.29,4.31,6.15,0.442,3.08,-0.183,-0.911,2.67,3.88,0.273,5.05,0.759,4.48,4.11
AATACAGGGTCACGAGGCCAGAGTAGGTACGAAT,6,1.22,0.897,8.68,7.43,4.39,6.65,3.9,5.74,2.21,2.16,3.03,4.43,0.257,5.27,1.39,5.07,4.14
TTACCAAGGTGAAAGGTCGTTGCTGCACGCCTTG,3.07,0.401,-0.185,8.98,7.85,8.63,8.9,2.97,5.07,0.655,0.268,1.88,3.88,0.364,5.58,-0.419,3.14,2.59
TCTAGTTGGTCACGGAGGGCACACACGACGGGTA,0.609,-0.107,0.00573,1.25,2.05,2.8,2.39,2.05,2.85,0.649,0.752,1.2,1.11,0.255,1.01,0.42,2.35,2.28
TGTCAACGTTCAAAGGTAACGTAAGTATCCACAC,0.794,-0.182,0.0417,2.58,2.69,1.18,2.07,-0.155,1.78,0.941,0.758,0.252,0.578,-0.0241,1.36,0.107,1.46,1
AGCGAAAGGTCGAGGTGAGTATAGAGAAAGGGAA,3.18,-0.189,-0.246,3.81,4.31,1.4,3.37,0.228,2.26,0.0948,0.386,1.75,2.52,0.259,3.19,0.743,4.03,2.64
TAGCCGAGGTCATTCAGGGGCCAGTATAGAAAGC,6.28,2.47,2.89,6.14,5.81,2.43,4.55,1.75,3.9,1.06,1.57,4.27,5.92,2.27,6.51,0.64,5.27,4.49
CGAACAAGGTCATTGACAGGACAGTGAATAGTAA,5.4,1.2,1.12,5.6,5.66,2.36,4.75,4.08,4.81,1.05,0.903,2.11,4.12,1.79,4.28,1.42,5,3.92
CAAACTAGGTCACGAGAGGTCAAAGTCGAATGAC,8.28,8.5,2.4,10.7,8.59,6.83,8.87,8.71,9.18,3.71,4.06,5.24,–,3.95,7.58,2.65,5.51,5.6
